Data: PubChem BioAssay (EPA / NIEHS)
Where “and” joins values, the source holds several entries; their conditions need not be identical. Equal entries are not always repeated. Some structures have more than one record in an assay (separate samples or runs), and their calls can disagree. Calls of active or inactive are those of the source. How the source made its calls: active means hit-call score of the fitted dose curve at least 0.9, where 1 is the maximum; inactive means score below 0.9.

test: BSK_SAg_PBMCCytotoxicity: PBMC Cytotoxicity Assessment in the BioMAP Diversity Plus: SAg Assay (AID 2283093); conditions: primary human HUVEC with PBMC;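 further: fitted both ways against DMSO so a hit may be loss or gain of signal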
Protocol: BSK_SAg is a cell-based, multiplexed-readout assay that uses umbilical vein endothelium and peripheral blood mononuclear cells, a human vascular primary cell co-culture, with measurements taken at 24 hours after chemical dosing in a 96-well plate.BSK_SAg_PBMCCytotoxicity is an assay component measured in the BSK_SAg assay. It measures Alamar blue related to cell death using Alamar Blue Reduction technology.Data from the assay component BSK_SAg_PBMCCytotoxicity was analyzed into 1 assay endpoint. This assay endpoint, BSK_SAg_PBMCCytotoxicity, was analyzed with bidirectional fitting relative to DMSO as the negative control and baseline of activity. Using a type of viability reporter, gain or loss-of-signal activity can be used to understand changes in the viability. Furthermore, this assay endpoint can be referred to as a secondary readout, because this assay has produced multiple assay endpoints where this one serves a viability function. To generalize the intended target to other relatable targets, this assay endpoint is annotated to the cell cycle intended target family, where the subfamily is cytotoxicity.
The levels of cell surface (or secreted, indicated by the prefix "s") biomarker endpoints were measured by ELISA. Overt cytotoxicity to cells in confluent adherent cultures (all systems other than the BT system) was assessed by measuring total protein levels using sulforhodamine B (SRB) staining in parallel cultures at the time of biomarker measurements, indicated as SRB endpoints. For proliferation assays for adherent cell types, individual cell types are cultured at sub-confluence and relative cell numbers quantified by SRB staining at time points optimized for each system (48 h: 3C and CASM3C systems; 72 h: BT and HDF3CGF systems; 96 h: SAg system). SRB was performed by staining cells with 0.1% SRB after fixation with 10% TCA and reading wells at 560 nm.Viability and proliferation of PBMC (T cells) was quantified by Alamar Blue reduction for the SAg and BT systems. For PBMC viability (referred to as PBMC Cytotoxicity within the assay endpoint names), cells were plated (75,000/well in a 96-well plate) and then chemical samples added for 1 h before addition of activators, SEB and TSST-1 (20 ng/mL final concentration each). Cells were incubated for 90 h. Then, Alamar Blue (20 uL/well) (Invitrogen, Cat DAL1100) was added for 6 h, and the plates were read with a fluorescence microplate reader at 546/580 nm (excitation/emission). For PBMC proliferation, cells were plated and activated as above but incubated for only 16 h prior to addition of Alamar Blue. Plates were read after 6 h.

Row | SMILES | AC50 | outcome
1 | Cc1oc(-c2ccccc2)nc1CCOc1ccc(C[C@H](Nc2ccccc2C(=O)c2ccccc2)C(=O)O)cc1 | 28.9 µM (active) | 
2 | CC(C)(C)c1cc(C(C)(C)C)c(O)c(C(C)(C)C)c1 |  | inactive
3 | COCC(C)OCC(C)O (stereo not given) |  | inactive
4 | CC(=O)CC(C)(C)O |  | inactive
5 | CC[C@H](c1ccc(O)cc1)[C@@H](CC)c1ccc(O)cc1 | 31.1 µM (active) | 
6 | CC(O)CO (stereo not given) |  | inactive
7 | CN1CCC[C@H]1c1cccnc1 |  | inactive
8 | CCCCCCCCCCCCCCCS(=O)(=O)Oc1ccccc1 | 5.98 µM (active) | 
9 | O=[N+]([O-])c1ccc(O)cc1 |  | inactive
10 | c1ccc2cc3c(ccc4ccccc43)cc2c1 |  | inactive
11 | O=c1c(-c2ccc(O)cc2)coc2cc(O)ccc12 |  | inactive
12 | C[C@@H]1C[C@H]2[C@@H]3CCC4=CC(=O)C=C[C@]4(C)[C@@]3(F)[C@@H](O)C[C@]2(C)[C@@]1(O)C(=O)COP(=O)(O)O |  | inactive
13 | CC(C)(C)c1cccc(C(C)(C)C)c1O |  | inactive
14 | OC1CCC(C2CCCCC2)CC1 (stereo not given) |  | inactive
15 | CCCCCCCCOC(=O)CCCCCCCCC(=O)OCCCCCCCC |  | inactive
16 | NC(=O)N1C(=O)C(C(=O)c2cc(Cl)cs2)c2cc(F)c(Cl)cc21 (stereo not given) |  | inactive
17 | O=C(O)c1ccccc1C(c1ccc(O)cc1)c1ccc(O)cc1 |  | inactive
18 | NC(=O)N(O)[C@@H]1C=C[C@H](Oc2cccc(Oc3ccc(F)cc3)c2)C1 |  | inactive
19 | CCCCCCCCCCCCCC[N+](C)(C)C | 4.69 µM (active) | 

Row | SMILES | AC50 | outcome
20 | Oc1cccc(O)c1 |  | inactive
21 | CC1=C(/C=C/C(C)=C/C=C/C(C)=C/C(=O)O)C(C)(C)CCC1 |  | inactive
22 | COC(=O)CCCCC(=O)OC |  | inactive
23 | CCCOC(=O)c1ccc(O)cc1 |  | inactive
24 | CCCCOCCO |  | inactive
25 | OCCC(F)(F)C(F)(F)C(F)(F)C(F)(F)C(F)(F)C(F)(F)F | 47.7 µM (active) and 55.7 µM (active) | inactive
26 | Cc1cc(C)c(O)c(C)c1 |  | inactive
27 | CC(=O)NC1(c2cccc(F)c2)CCN(CC[C@@]2(c3ccc(Cl)c(Cl)c3)CN(c3ccccc3)C(=O)CO2)CC1 | 24.7 µM (active) | 
28 | c1ccc2c(c1)Cc1ccccc1-2 |  | inactive
29 | Cc1cc(CCN2CCN(c3nsc4ccccc34)CC2)cc2c1NC(=O)CC2(C)C | 13 µM (active) | 
30 | CC(C)(C)CC(C)(C)c1ccc(O)c(-n2nc3ccccc3n2)c1 |  | inactive
31 | CN(C)C=O |  | inactive
32 | ClC1=C(Cl)C(Cl)(Cl)C(Cl)=C1Cl | 10.4 µM (active) | 
33 | C=C(C)C(=O)OCCC(F)(F)C(F)(F)C(F)(F)C(F)(F)C(F)(F)C(F)(F)F |  | inactive
34 | NCC(F)(F)C(F)(F)C(F)(F)C(F)(F)C(F)(F)C(F)(F)C(F)(F)F | 47.2 µM (active) | inactive
35 | CCc1nn(C2CCCCC2)c2cc(C3(C#N)CCC(C(=O)O)CC3)ccc12 (stereo not given) |  | inactive
36 | CCCCC(CC)COC(=O)CCCCC(=O)OCc1ccccc1 (stereo not given) |  | inactive
37 | Oc1cc2ccccc2c2ccccc12 | 3.93 µM (active) | 
38 | CC#C[C@]1(O)CC[C@H]2[C@@H]3CCC4=CC(=O)CCC4=C3[C@@H](c3ccc(N(C)C)cc3)C[C@@]21C |  | inactive
